According to PubChem BioAssay:
Unmarked numbers belong to inactive results. Activity calls are given as the source filed them.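 Rule for the calls, unless noted: active = mean inhibition above 46.68%, the untreated control wells mean plus 3 SD; inactive = the rest.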

Experiments:
[1] = biological target: Nuclear receptor coactivator 1 (Homo sapiens) (UniProt Q15788); assay: NCOA1 GAL4-fusion reporter inhibition – cell-based, luminescence, quadruplicate, confirmation (AID 588820); details: HEK293 GAL4-SRC1 luciferase reporter, at 3.6 µM, hits give high values;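 note: 0% = DMSO wells and 100% = gossypol 36 µM treated wells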
[2] = repression of VP16-driven luciferase reporter – cell-based, luminescence, high throughput, counter-screen for SRC1 inhibitor project (AID 588824; in the data active = inhibition above about 25%); details: cell-based VP16 transactivation luciferase luminescence; at 3.6 µM; hits give high values

Sequence of Nuclear receptor coactivator 1 (Homo sapiens) (Q15788 whole entry, looked up, the tested form may be a part): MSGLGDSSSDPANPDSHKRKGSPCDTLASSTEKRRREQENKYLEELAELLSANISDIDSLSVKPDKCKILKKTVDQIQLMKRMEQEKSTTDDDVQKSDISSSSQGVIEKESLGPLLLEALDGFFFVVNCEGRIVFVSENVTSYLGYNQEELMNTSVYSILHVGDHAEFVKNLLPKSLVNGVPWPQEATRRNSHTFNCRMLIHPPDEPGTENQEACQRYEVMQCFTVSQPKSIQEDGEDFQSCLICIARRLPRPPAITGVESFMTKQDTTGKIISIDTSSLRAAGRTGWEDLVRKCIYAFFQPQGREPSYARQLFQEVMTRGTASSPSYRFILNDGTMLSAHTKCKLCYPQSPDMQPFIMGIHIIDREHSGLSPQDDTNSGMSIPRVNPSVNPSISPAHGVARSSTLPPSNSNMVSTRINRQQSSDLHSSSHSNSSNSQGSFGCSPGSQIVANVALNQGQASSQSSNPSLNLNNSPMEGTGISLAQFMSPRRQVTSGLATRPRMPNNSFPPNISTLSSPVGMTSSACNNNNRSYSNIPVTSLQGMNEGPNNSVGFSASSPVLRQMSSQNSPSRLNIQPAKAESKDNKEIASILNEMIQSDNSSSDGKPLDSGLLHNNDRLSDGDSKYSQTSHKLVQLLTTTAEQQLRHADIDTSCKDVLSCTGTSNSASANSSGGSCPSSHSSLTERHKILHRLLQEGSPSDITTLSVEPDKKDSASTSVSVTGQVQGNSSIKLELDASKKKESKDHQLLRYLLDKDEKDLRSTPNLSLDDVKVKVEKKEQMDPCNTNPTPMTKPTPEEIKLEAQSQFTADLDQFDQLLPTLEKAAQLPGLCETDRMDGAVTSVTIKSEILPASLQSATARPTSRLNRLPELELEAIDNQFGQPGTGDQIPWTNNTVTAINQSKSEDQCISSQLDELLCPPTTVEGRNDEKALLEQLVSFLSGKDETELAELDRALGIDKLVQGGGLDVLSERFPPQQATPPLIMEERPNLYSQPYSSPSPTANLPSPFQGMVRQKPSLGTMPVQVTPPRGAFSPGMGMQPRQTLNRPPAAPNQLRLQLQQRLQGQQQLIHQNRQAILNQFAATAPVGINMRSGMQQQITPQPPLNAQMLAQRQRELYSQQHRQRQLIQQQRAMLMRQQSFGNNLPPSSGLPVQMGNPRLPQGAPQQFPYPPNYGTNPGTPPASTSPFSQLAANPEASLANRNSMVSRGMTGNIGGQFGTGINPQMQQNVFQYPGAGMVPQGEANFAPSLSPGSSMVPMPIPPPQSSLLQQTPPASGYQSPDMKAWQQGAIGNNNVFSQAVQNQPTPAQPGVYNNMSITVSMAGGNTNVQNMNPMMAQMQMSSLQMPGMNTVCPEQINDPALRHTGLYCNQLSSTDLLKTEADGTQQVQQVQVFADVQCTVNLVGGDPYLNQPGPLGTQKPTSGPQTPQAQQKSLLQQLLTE

SMILES	inhibition [1] [%]	inhibition [2]
CCOC(=O)c1[nH]c(C)c(C(=O)OCc2ccc(C)cc2)c1C	4.43	5.19%
Cc1ccc2nc(NC(=O)CCCC(=O)O)sc2c1	45.4	37.5% (active)
CN1CCN(c2ccc(CNS(=O)(=O)c3ccc(F)cc3Cl)cc2)CC1	-2.89	-5.39%
COc1ccc(CNC(=O)C(c2ccc(C)cc2)N(Cc2cccs2)C(=O)c2ccc3c(c2)OCCO3)cc1 (centres undefined)	-13.9	-1.62%
COc1ccc(C(=O)NNC(=O)C(=O)Nc2ccc(C)c(Cl)c2)cc1	5.87	-0.11%
COc1ccc(NC(=O)NNC(=O)COc2ccc3ccccc3c2)cc1OC	14	8.08%
COc1ccc(C(=O)Nc2ccc(N3CCCCCC3)cc2)cc1S(=O)(=O)N1CCOCC1	-2.46	18.2%
COc1ccc(-c2nc(-c3ccc(NC(=O)c4ccncc4)cc3)no2)cc1OC	-3.19	41.4% (active)
O=c1c2ccccc2oc2ccc(C#CC3(O)CCCCC3)cc12	-38.7	-23.9%
CCN1/C(=C2\C(=O)N(C)C(=S)N2c2ccccc2)C=Cc2ccccc21	-4.3	2.2%
C=CCc1cccc(/C=N/NC(=O)C(C)Nc2ccc(C)cc2)c1O (centres undefined)	6.49	8.01%
CCOC(=O)c1c(-c2ccccc2)csc1NC(=O)c1nn(CC)cc1Br	-4.38	-7.57%
